Screens as filed in PubChem.
T cruzi growth-1: T. cruzi intracellular proliferation inhibitors, primary screen, cell-based, beta-gal Tulahuen parasites, NIH3T3 host, luminescence; T. cruzi beta-gal in NIH3T3, GalScreen luminescence, 90 h; inhibition, % at 8.34 µM; hit rate 5.9% among 77,000; AID 624255, 2012;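 active means mean inhibition above about 93%, with at least 55% of replicates each passing it, limit read from the data, passing the limit was not always enough; inconclusive means only one of those two conditions holds; inactive means neither condition holds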
C diff growth: C. difficile growth inhibitors, primary screen, HTS | Clostridium difficile clinical isolate growth, OD600, 24 h; hits give low values | growth activity, negative = inhibition, % at 16 µg/mL (by protocol) | hit rate 0.25% among 86,000 | AID 1259249, 2017;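 active means mean growth activity at or below -80% and every replicate also at or below -80%; inconclusive means mean at or below -80% but some replicate above -80%; inactive means mean growth activity above -80%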;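 further: 0% = DMSO wells and -100% = levofloxacin 16 µg/mL wells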
T cruzi growth-2: T. cruzi intracellular proliferation inhibitors, confirmation, cell-based, NIH3T3 host, beta-gal parasite, luminescence, cherry-pick; AID 651739, 2012; shares compounds with T cruzi growth-1; T. cruzi beta-gal in NIH3T3, GalScreen luminescence, 90 h; inhibition, % at 8.35 µM; hit rate 72% among 5,600;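 active means mean replicate inhibition above about 95% and at least 55% of replicates individually reaching it, limit read from the data; inconclusive means only one of the two criteria is met; inactive means neither criterion is met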
T cruzi growth-3: inhibitors of intracellular T. cruzi replication, confirmation, NIH3T3 host cells, beta-gal parasites, cherry-pick, set 2. shares compounds with T cruzi growth-1. T. cruzi beta-gal in NIH3T3, GalScreen luminescence, 90 h. inhibition, % at 2.09 µM. hit rate 21% among 5,600. AID 651740, 2012;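 active means mean inhibition above about 95%, with at least 55% of replicates also reaching it, limit read from the data; inconclusive means meets just one of the two conditions; inactive means meets neither condition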;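 further: plate controls were neutral control median for no effect and positive control median for full effect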
3T3 cytotox: cytotoxicity in mouse NIH/3T3 fibroblasts, confirmation, cytotoxicity control for T. cruzi proliferation inhibitor project, cell-based, cherry-pick, single point; shares compounds with T cruzi growth-1; NIH/3T3 viability, CellTiter-Glo ATP luminescence, 90 h; cytotoxicity (signal decrease), % at 8.35 µM; hit rate 14% among 5,600; AID 651742, 2012;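 active means mean signal decrease across replicates above about 35% based on untreated-well scatter, with enough replicates individually passing, limit read from the data; inconclusive means no rule stated though some were filed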;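 further: 0% = median of neutral control wells and 100% = median of positive control wells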
NIH3T3 tox 2: NIH/3T3 fibroblast cytotoxicity, confirmation, cytotoxicity control, cell-based, cherry-pick, single point, set 2; shares compounds with T cruzi growth-1; NIH/3T3 viability, CellTiter-Glo ATP luminescence, 90 h; inhibition, % at 24.9 µM; hit rate 56% among 5,600; AID 651744, 2012;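 active means mean loss of cell viability signal at or above a set limit, and enough replicates individually reaching it; inconclusive means meets only the mean limit or only the replicate share; inactive means meets neither condition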;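 further: 0% = median of neutral control wells and 100% = median of positive control wells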
* marks the source's active call; other numbers are inactive results; ? = inconclusive; / = not tested or not shown. This excerpt belongs to a sample that is enriched for hits.

SMILES	T cruzi growth-1	C diff growth	T cruzi growth-2	T cruzi growth-3	3T3 cytotox	NIH3T3 tox 2
CC(C)NC(=O)N(C)C[C@@H]1Oc2cc(-c3ccncc3)ccc2S(=O)(=O)N([C@@H](C)CO)C[C@H]1C	110.9*	-2.9	82.7	84.4	10.2	16.0
CO[C@@H]1CN(C)C(=O)c2ccc(NS(=O)(=O)c3cccc(Cl)c3)cc2OC[C@@H](C)NC[C@H]1C	13.7	/	/	/	/	/
O=C(c1cccc(F)c1)N1CCCCN2[C@H](C1)[C@@H](c1ccc(-c3ccc(F)cc3)cc1)[C@@H]2CO	92.7	45.0	/	/	/	/
CN(C)CC(=O)Nc1ccc2c(c1)[C@@H]1C[C@H](CC(=O)N3CCOCC3)O[C@@H](CO)[C@@H]1O2	-18.8	-2.0	/	/	/	/
O=C(c1ccc(F)cc1)N1CCCCN2[C@H](CO)[C@@H](c3ccc(-c4ccc(F)cc4)cc3)[C@H]2C1	111.0*	10.1	104.1*	67.9	36.9*	103.2*
CCC(=O)Nc1ccc2c(c1)C(=O)N(C)C[C@H](OC)[C@@H](C)CN(C(=O)CN1CCOCC1)[C@H](C)CO2	-35.3	/	/	/	/	/
C[C@H]1CN([C@@H](C)CO)C(=O)c2cc(-c3ccncc3)cnc2O[C@@H]1CN(C)Cc1ccc(Oc2ccccc2)cc1	98.3*	-12.1	104.8*	77.6	32.9	103.5*
C[C@H](CO)N1C[C@H](C)[C@H](CN(C)S(=O)(=O)c2cn(C)cn2)Oc2cc(C#Cc3cccc(F)c3)ccc2S1(=O)=O	41.5	-1.0	/	/	/	/
COc1cccc(C#Cc2cnc3c(c2)C(=O)N([C@H](C)CO)C[C@@H](C)[C@@H](CN(C)C(=O)C2CCCCC2)O3)c1	89.6	-6.5	/	/	/	/
C[C@@H]1CCCCO[C@H](CN(C)C(=O)Nc2ccc(C(F)(F)F)cc2)[C@@H](C)CN([C@@H](C)CO)C(=O)c2cc(NC(=O)CCC(F)(F)F)ccc2O1	93.9	-3.3	/	/	/	/
C[C@@H]1CN([C@@H](C)CO)C(=O)c2cc(NC(=O)Nc3ccc(F)cc3)ccc2O[C@@H](C)CCCCO[C@@H]1CN(C)S(=O)(=O)c1ccccc1	103.2*	10.0	70.0	-13.0	6.8	10.1
C[C@H]1CN([C@@H](C)CO)C(=O)Cc2cc(NC(=O)Cn3cnnn3)ccc2O[C@H]1CN(C)C(=O)Nc1ccccc1	12.2	-3.8	/	/	/	/
CCS(=O)(=O)N1CCCCN2[C@@H](CO)[C@@H](c3ccc(-c4ccccc4C)cc3)[C@@H]2C1	?	-12.6	97.1*	-2.5	?	79.0*
CCc1cnc(N2[C@H](C#N)[C@@H](c3ccccc3)[C@@H]2CO)s1	36.3	0.7	/	/	/	/
Cc1noc(C)c1NC(=O)N(C)C[C@H]1Oc2ccc(NC(=O)Cn3cnnn3)cc2C(=O)N([C@@H](C)CO)C[C@@H]1C	19.7	/	/	/	/	/
CCNC(=O)C[C@@H]1CC[C@@H]2[C@@H](COc3ccc(NC(=O)Nc4ccc(C)cc4)cc3C(=O)N2C)O1	31.5	-3.9	/	/	/	/
O=C(Nc1cccc(F)c1)N1CCCCN2[C@@H](CO)[C@@H](c3ccc(C#Cc4ccccc4)cc3)[C@@H]2C1	79.2	64.3	/	/	/	/
C[C@@H]1CCCCO[C@H](CN(C)Cc2ccncc2)[C@H](C)CN([C@@H](C)CO)C(=O)c2cc(NS(C)(=O)=O)ccc2O1	104.0*	0.4	18.6	-10.6	-20.4	-1.6
C[C@H](CO)N1C[C@H](C)[C@H](CN(C)Cc2ccccc2)Oc2cc(-c3ccccc3)ccc2S1(=O)=O	113.1*	12.4	105.0*	80.6	5.6	106.1*
O=C(C1CCC1)N1CCCCN2[C@H](C1)[C@H](c1ccc(C#CC3(O)CCCC3)cc1)[C@@H]2CO	73.5	-4.1	/	/	/	/
CCCC#Cc1ccc2c(c1)O[C@H](CN(C)S(=O)(=O)c1cccc(OC)c1)[C@H](C)CN([C@H](C)CO)S2(=O)=O	120.7*	15.0	103.5*	98.3*	33.1	24.9*
C[C@H]1CN([C@@H](C)CO)C(=O)CCCn2nncc2CO[C@@H]1CN(C)Cc1cccnc1	78.7	/	/	/	/	/
C[C@H](CO)N1C[C@H](C)[C@H](CN(C)Cc2ccc(C(=O)O)cc2)OCc2cnnn2CCCC1=O	/	-2.4	/	/	/	/
C[C@@H]1CN([C@H](C)CO)C(=O)c2cc(NC(=O)Cc3cn(C)c4ccccc34)ccc2O[C@@H]1CN(C)CC1CC1	27.4	-0.3	/	/	/	/
CN1[C@H](C(=O)Nc2nccs2)[C@@H](CO)[C@@H]2Cn3c(ccc(-c4ccccc4F)c3=O)[C@@H]21	36.3	-2.1	/	/	/	/
SMILES	T cruzi growth-1	C diff growth	T cruzi growth-2	T cruzi growth-3	3T3 cytotox	NIH3T3 tox 2
CN(C)C(=O)c1ccc(-c2ccc(C3[C@H]4CNC[C@@H]3N4S(=O)(=O)c3ccc(Cl)cc3)cc2)cc1 (stereo not given in full)	/	-5.4	/	/	/	/
C[C@@H]1CN([C@@H](C)CO)S(=O)(=O)c2ccc(/C=C/c3ccccc3)cc2O[C@H]1CN(C)C(=O)Nc1ccc(F)cc1	131.5*	-8.9	98.5*	96.0*	38.7*	60.9*
CCc1cnc(N2[C@@H](C#N)[C@@H](c3ccccc3)[C@@H]2CO)s1	-2.6	-7.4	/	/	/	/
O=C(N[C@@H]1C[C@@H]2O[C@H](CO)CC[C@@H]2O[C@@H]1CCc1ccc(C#Cc2ccccc2)cc1)c1ccccn1	/	-2.6	/	/	/	/
CO[C@@H]1CN(C)C(=O)c2ccc(NC(=O)C3CCC3)cc2OC[C@H](C)N(Cc2ccc(F)cc2)C[C@H]1C	63.8	/	/	/	/	/
C[C@@H]1CN([C@@H](C)CO)C(=O)Cc2cc(NC(=O)C3CCCCC3)ccc2O[C@H]1CN(C)Cc1ccc(C(=O)O)cc1	31.9	-1.6	/	/	/	/
C/C=C/c1ccc2c(c1)O[C@@H](CN(C)C(=O)Nc1ccc(F)cc1)[C@H](C)CN([C@@H](C)CO)S2(=O)=O	-14.5	3.2	/	/	/	/
C[C@H](CO)N1C[C@H](C)[C@H](CN(C)C(=O)Nc2ccc(F)cc2)OCCCC[C@H](C)Oc2ccc(NC(=O)Nc3ccccc3)cc2C1=O	122.6*	0.3	107.3*	49.7	6.4	1.3
C[C@@H]1CCCCO[C@@H](CN(C)Cc2ccccc2)[C@H](C)CN([C@H](C)CO)C(=O)c2cc(NC(=O)NC3CCCCC3)ccc2O1	?	-0.1	107.0*	63.2	2.6	100.2*
